Reference: PubChem BioAssay (NCI)
Compounds without any hit were thinned out: in the full panel of roughly 83,000, 20% have a hit.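 Results are percent growth after 48 hours of single-concentration exposure. 100 means growth as in untreated cells, lower positive values show inhibition; negative values down to -100 show cell death.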 Active and inactive are the calls of the source. How the source made its calls: active means growth percent below 10; inactive means the rest.

How the values were obtained:
Test in all cases: NCI-60 one-dose screen, 48 h (100 = growth as untreated, 0 = no growth, -100 = all killed)
HCT-15 colon = conditions: 10 µM unless noted
SNB-75 CNS = conditions: 10 µM
SNB-19 CNS = conditions: 10 µM unless noted
U251 CNS = conditions: 10 µM unless noted
PC-3 prostate = conditions: 10 µM unless noted
SK-MEL-5 melanoma = conditions: 10 µM unless noted
UACC-62 melanoma = conditions: 10 µM unless noted
LOX IMVI melanoma = conditions: 10 µM unless noted
SK-MEL-28 melanoma = conditions: 10 µM unless noted
SK-MEL-2 melanoma = conditions: 10 µM unless noted
EKVX NSCLC = conditions: 10 µM unless noted
SN12C renal = conditions: 10 µM unless noted
UO-31 renal = conditions: 10 µM unless noted
TK-10 renal = conditions: 10 µM unless noted
ACHN renal = conditions: 10 µM unless noted
CAKI-1 renal = conditions: 10 µM unless noted
A498 renal = conditions: 10 µM unless noted
CCRF-CEM leukemia = conditions: 10 µM unless noted
MOLT-4 leukemia = conditions: 10 µM unless noted
HT29 colon = conditions: 10 µM unless noted

Measured: growth

COc1ccc(Nc2nc(N)nc3c2CCN(Cc2ccc(OC)cc2OC)C3=O)cc1
inactive: HCT-15 colon 91% | SNB-75 CNS 85.7% | SNB-19 CNS 72.2% | U251 CNS 75.4% | PC-3 prostate 90% | SK-MEL-5 melanoma 80.7% | UACC-62 melanoma 68% | LOX IMVI melanoma 71.9% | SK-MEL-28 melanoma 90% | SK-MEL-2 melanoma 93.7% | EKVX NSCLC 81.5% | SN12C renal 70.7% | UO-31 renal 60.3% | TK-10 renal 84.8% | ACHN renal 80.7% | CAKI-1 renal 92.9% | A498 renal 76.8% | CCRF-CEM leukemia 86.1% | MOLT-4 leukemia 80.7%

COC(=O)c1cc2cc(-c3ccc(OC)cc3)cnc2[nH]1
active: PC-3 prostate 7.32% | SK-MEL-2 melanoma 8.37% | CAKI-1 renal -2.35%
inactive: HCT-15 colon 11% | SNB-75 CNS 62.5% | SNB-19 CNS 42.4% | U251 CNS 12.6% | SK-MEL-5 melanoma 30.9% | UACC-62 melanoma 23.8% | LOX IMVI melanoma 25.2% | SK-MEL-28 melanoma 56.1% | EKVX NSCLC 47% | SN12C renal 51.9% | UO-31 renal 34.9% | TK-10 renal 38.9% | ACHN renal 44% | A498 renal 28.1% | CCRF-CEM leukemia 22.3% | MOLT-4 leukemia 22.8%

COc1ccc2c(c1)[nH]c(=O)c1c3cc(OC)ccc3cn21
active: HCT-15 colon 4.49% | U251 CNS -47.6% | PC-3 prostate 0.628% | SK-MEL-5 melanoma 5.31% | LOX IMVI melanoma -76.9% | CCRF-CEM leukemia -58.8%
inactive: SNB-75 CNS 74.8% | SNB-19 CNS 25.8% | UACC-62 melanoma 41.9% | SK-MEL-28 melanoma 62.3% | SK-MEL-2 melanoma 71.7% | EKVX NSCLC 48.7% | SN12C renal 32.7% | UO-31 renal 28.6% | TK-10 renal 48.7% | ACHN renal 19.1% | CAKI-1 renal 41.3% | A498 renal 51.7% | MOLT-4 leukemia 26.2%

COc1cc(/C=C/C(=O)c2c(C)nc3ccccc3c2C)ccc1OCCCCOc1cc2c(cc1OC)C(=O)N1CCC[C@H]1C=N2
active: HCT-15 colon -79.6% | SNB-75 CNS -100% | SNB-19 CNS -90.1% | U251 CNS -97.8% | PC-3 prostate -24.6% | SK-MEL-5 melanoma -100% | UACC-62 melanoma -99.2% | LOX IMVI melanoma -92.2% | SK-MEL-28 melanoma -85.5% | SK-MEL-2 melanoma -100% | EKVX NSCLC -26% | SN12C renal -29.6% | UO-31 renal -93.9% | TK-10 renal -48.4% | ACHN renal -80.7% | CAKI-1 renal -34.5% | A498 renal -84.5% | CCRF-CEM leukemia -36.8% | MOLT-4 leukemia -44.7%

Cc1ccc(S(=O)(=O)n2cc(C(=O)C(=O)N3CCOCC3)c3ccccc32)cc1
inactive: HCT-15 colon 96.6% | SNB-75 CNS 104% | SNB-19 CNS 99.5% | U251 CNS 93.8% | PC-3 prostate 67.5% | SK-MEL-5 melanoma 88.1% | UACC-62 melanoma 68.1% | LOX IMVI melanoma 83.9% | SK-MEL-28 melanoma 117% | SK-MEL-2 melanoma 97% | EKVX NSCLC 88% | SN12C renal 87.8% | UO-31 renal 59.7% | TK-10 renal 94.6% | ACHN renal 83.9% | CAKI-1 renal 80.1% | A498 renal 118% | CCRF-CEM leukemia 93.6% | MOLT-4 leukemia 81.5%

C=C[C@@H]1C[C@@H]2Cc3c(C)cc(C)cc3N1O2
inactive: HCT-15 colon 101% | SNB-75 CNS 95.4% | SNB-19 CNS 113% | U251 CNS 90.2% | PC-3 prostate 93% | SK-MEL-5 melanoma 103% | UACC-62 melanoma 96% | LOX IMVI melanoma 88.4% | SK-MEL-28 melanoma 101% | SK-MEL-2 melanoma 110% | EKVX NSCLC 81.6% | SN12C renal 101% | UO-31 renal 101% | TK-10 renal 92.7% | ACHN renal 101% | CAKI-1 renal 92.3% | A498 renal 95.1%
active: CCRF-CEM leukemia -61.1% | MOLT-4 leukemia -50.7%

CCN(CC)CCCNc1nccc2ccc(Cl)cc12
inactive: HCT-15 colon 104% | HT29 colon 96.9% | U251 CNS 96.8% | PC-3 prostate 73.6% | SK-MEL-5 melanoma 99.3% | UACC-62 melanoma 108% | SK-MEL-28 melanoma 117% | SK-MEL-2 melanoma 114% | EKVX NSCLC 103% | SN12C renal 99.6% | UO-31 renal 94.7% | TK-10 renal 99.8% | ACHN renal 112% | CAKI-1 renal 108% | A498 renal 97.9% | CCRF-CEM leukemia 93.1% | MOLT-4 leukemia 103%

COc1ccc(S(=O)(=O)NCCCNc2nccc(-n3ccc4cccnc43)n2)cc1
inactive: HCT-15 colon 75.8% | HT29 colon 108% | U251 CNS 92.5% | PC-3 prostate 86.2% | SK-MEL-5 melanoma 99.1% | UACC-62 melanoma 88.3% | LOX IMVI melanoma 90.8% | SK-MEL-2 melanoma 106% | EKVX NSCLC 87.5% | SN12C renal 90.9% | UO-31 renal 97.5% | TK-10 renal 105% | ACHN renal 94.6% | CAKI-1 renal 69.6% | A498 renal 87.5% | CCRF-CEM leukemia 90% | MOLT-4 leukemia 77.2%

OCCCCCCNc1ncnc2cc(Cl)ccc12
inactive: HCT-15 colon 101% | HT29 colon 99% | U251 CNS 96.8% | PC-3 prostate 80.7% | UACC-62 melanoma 102% | LOX IMVI melanoma 88.1% | SK-MEL-28 melanoma 116% | SK-MEL-2 melanoma 100% | EKVX NSCLC 105% | SN12C renal 99.9% | UO-31 renal 69.7% | TK-10 renal 94.1% | ACHN renal 102% | CAKI-1 renal 90.3% | A498 renal 104% | CCRF-CEM leukemia 78.2% | MOLT-4 leukemia 84.5%
